Assay outcomes from PubChem BioAssay.
HT1080 IDH1KD tx – qHTS for induction of synthetic lethality in tumor cells producing 2HG: qHTS for the HT-1080-IDH1KD cell line; HT-1080 IDH1 knockdown viability, ATP luminescence, 48 h; Potency, µM (series often up to 46.1 µM), without a hit: at the top dose activity, negative = toxicity, most hits filed as cytotoxic; 2% of 360,000 active; AID 686971, 2013;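 further: potency means the concentration at half of the fitted maximal effect; 0% = DMSO wells and -100% = cell-free medium wells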
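CellTiter-Glo luminescence after 48 h compound exposure at 37 degrees C of IDH1-knockdown HT-1080 cells in 5% FBS RPMI. %Activity scaled between DMSO wells and cell-free media wells, with curves fitted and assigned curve classes.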
TDP1 cell noCPT – qHTS for Inhibitors of human tyrosyl-DNA phosphodiesterase 1 (TDP1): qHTS in cells in absence of CPT. Potency, µM (titrated, usually from 46.2 µM), for inactives: at the top dose activity change, negative = growth inhibition, most hits filed as inhibitors. AID 686978, 2013. DT40 Tdp1-/- hTDP1 cells, no CPT, ATP luminescence, 48 h. 15% of 420,000 active; further: potency means the concentration at half of the fitted maximal effect; nearly all actives have a fitted effect of over 55% in size
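DT40 Tdp1-/-;hTDP1 cells, no CPT (DMSO vehicle only), 400 cells/well; compounds pin-transferred; ≥48 hr, 37 °C; CellTiter-Glo 30 min RT dark, luminescence read.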
HT1080NT lethal – qHTS for induction of synthetic lethality in tumor cells producing 2HG: qHTS for the HT-1080-NT fibrosarcoma cell line; HT-1080-NT fibrosarcoma viability, CellTiter-Glo ATP luminescence, 48 h; Potency, µM (top dose mostly 46.1 µM), for the others: top-dose activity, negative = less viability, hits mostly cytotoxic; 1.6% of 360,000 active; AID 686970, 2013;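 further: NT is the 2HG producing partner of a matched IDH1 knockdown line; potency means the concentration at half of the fitted maximal effect; 0% = DMSO-treated cells and -100% = media-only wells without cells; nearly all actives have a fitted effect of over 55% in size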
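750 cells/well, RPMI + 5% FBS; 2 h settle, compound pin-transfer, 48 h at 37 degrees C. CellTiter-Glo 10 min RT, luminescence. Normalized to DMSO and media-only wells.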
IL-1B inflam inh – qHTS for Inhibitors of Inflammasome Signaling: IL-1-beta AlphaLISA Primary Screen. THP-1 LPS/ATP IL-1B secretion, AlphaLISA, 16 h; hits give low values. activity change, % at 57.5 µM. 4.7% of 360,000 active. AID 743279, 2014; in the data active means activity change below about -50%; inconclusive means mostly about -30% to -49%
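Secreted IL-1B measured by AlphaLISA bead assay after 16 h compound exposure of THP-1 cells; compounds (final up to 57.5 uM) added 1 h before LPS (250 ng/mL) and ATP (1.25 mM) stimulation; lower signal means less secretion.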
DT40 TDP1 CPT – qHTS for Inhibitors of human tyrosyl-DNA phosphodiesterase 1 (TDP1): qHTS in cells in presence of CPT | chicken DT40 Tdp1-/-;hTDP1 cells + 20 nM CPT, ATP luminescence, 48 h | Potency, µM (series often up to 46.2 µM), for the others: at the top dose activity change, negative = growth inhibition, usual class: inhibitors | 12% of 420,000 active | AID 686979, 2013; further: potency means the concentration at half of the fitted maximal effect; nearly all actives have a fitted effect of over 55% in size
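Cell growth measured by CellTiter-Glo luminescence after a minimum 48 h, 37 C compound exposure with 20 nM CPT in Tdp1-knockout DT40 cells stably expressing hTDP1, seeded 400/well; qHTS titration format.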
* = called active by the depositor; ? = inconclusive; nt = not tested or not shown. Most compounds without a hit are left out; they make up all but 19% or so of the library. Unless noted, the call rests on the fitted dose curve; in most records, active means well fitted curve in the direction sought with a large enough effect; inconclusive means small, poorly fitted or top-dose-only effect, or another doubt; inactive means no such curve, though single readings can be large; an effect the other way counts as inactive or inconclusive. Unless noted, on the % scale 0 is the no-effect control and ±100 the full control effect.

SMILES	HT1080 IDH1KD tx	TDP1 cell noCPT	HT1080NT lethal	IL-1B inflam inh	DT40 TDP1 CPT
Cc1cccc(Nc2nnc(-c3ccc(C)c(S(=O)(=O)N4CCN(C)CC4)c3)c3ccccc23)c1	nt	?	nt	nt	21µM*
COc1ccc(NC(=O)Nc2cccc3c2O[C@@H](CN(C)CC2CCCCC2)[C@@H](C)CN([C@H](C)CO)C3=O)cc1	-2%	?	-15%	-1	23µM*
CC1CN(S(=O)(=O)c2cccc(C(=O)NCCCn3ccnc3)c2)CC(C)O1 (centres undefined)	-5%	-17%	-4%	7	-2%
COc1ccc(CN2C(=O)C(C)N(C(=O)c3c(F)cccc3F)c3ccccc32)cc1 (centres undefined)	4%	8.2µM*	-2%	8	13µM*
O=C(c1cc(-c2ccccn2)nc2ccc(Br)cc12)N1CCN(S(=O)(=O)c2ccccc2)CC1	-2%	?	-5%	50	?
O=C(CCn1cnc2onc(-c3ccc(F)cc3)c2c1=O)N1CCN(c2cccc(Cl)c2)CC1	nt	16µM*	nt	nt	16µM*
CN1CCN(c2nc3ccccn3c(=O)c2C=O)CC1	3%	-4%	17%	5	11%
O=C(O)C1CSC(c2coc3ccccc3c2=O)N1 (centres undefined)	?	?	-29%	1	26µM*
COC(=O)c1ccc(NC(=O)c2ccccc2N(C)S(=O)(=O)c2ccccc2)cc1	-17%	21µM*	-7%	-19	?
CCOc1ncccc1C(=O)Nc1cccc(C(=O)Nc2cccc(S(=O)(=O)CCO)c2)c1	-3%	7.3µM*	0%	?	?
CN(C)c1ccc(/C=C/c2cccc3cc4ccccc4nc23)cc1	nt	0.13µM*	nt	nt	0.1µM*
Cc1ccc(CCNC(=O)Cn2ncc3c(=O)oc4ccccc4c32)cc1	nt	-17%	nt	nt	1%
COCCN1CCC(CO)C1 (centres undefined)	13%	1%	10%	0	-7%
CC1=CC(Cc2ccccc2)N(C)C(C(N)=O)C1 (centres undefined)	28%	-17%	?	24	-15%
CC1CC(C)(C)CC2(C1)NC(=O)N(CC(=O)Nc1ccc(N3CCCCC3)cc1)C2=O (centres undefined)	-5%	?	-12%	-11	?
O=C(/C=C/c1ccccc1)Nc1cc(-c2nc3ccccc3o2)ccc1Cl	nt	-25%	nt	nt	?
CC(C)NC(=O)C1(c2ccccc2)CC1(Cl)Cl (centres undefined)	3%	25%	2%	-8	-17%
CCn1c2ccccc2c2cc(CN3CCN(C(=O)c4ccco4)CC3)ccc21	?	23µM*	?	-3	?
Cc1ccc(N2C(=O)CSC23C(=O)N(CC(=O)NC2CCCCC2)c2ccccc23)cc1C (centres undefined)	nt	?	nt	nt	-17%
COc1ccc(/C=N/OCC(=O)N(Cc2ccc(OC)cc2)c2ccccc2C(=O)O)cc1	5%	-9%	9%	6	-1%
COc1cc(C(=O)NCC(c2cccnc2)N2CCN(C)CC2)cc(OC)c1OC (centres undefined)	0%	-4%	4%	10	-12%
COc1cc(/C=C2\CC/C(=C\c3cc(OC)c(O)c(OC)c3)C2=O)cc(OC)c1O	4.1µM*	5.8µM*	4.1µM*	-103*	6.5µM*
CC(C)N(C)CCOC(=O)c1ccccc1Br	11%	?	5%	-4	16µM*
